# DT40 TDP1 no CPT – qHTS for Inhibitors of human tyrosyl-DNA phosphodiesterase 1 (TDP1): qHTS in cells in absence of CPT. DT40 Tdp1-/- hTDP1 cells, no CPT, ATP luminescence, 48 h. Potency, µM (titrated, usually from 46.2 µM), inactives show at the highest dose activity change, negative = growth inhibition, actives largely listed as inhibitors. 15% of 420,000 active. AID 686978, 2013; also: nearly all actives have a fitted effect of over 55% in size
#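 Cells were dispensed at 400 per well, compounds added by pin tool, plates incubated ≥48 hr at 37 °C, then CellTiter-Glo added for 30 min at room temperature before luminescence reading. Line: DT40 Tdp1-/- complemented with hTDP1; camptothecin omitted.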
# KB-V1 cytotox – KB-V1 MDR subline cytotoxicity; AID 1347076; KB-V1 MDR cells viability, CellTiter-Glo, 72 h; 3.4% of 400,000 active; Potency, µM (doses to about 46.1 µM), hits mostly cytotoxic; also: nearly all actives have a fitted effect of over 60% in size
#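 KB-V1, DMEM (no phenol red) + 10% FBS; cpd pin-transferred, titration series; 72 h, 37 degrees C; CellTiter-Glo, luminescence. Data normalized, curve-fit.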
# KB-3-1 cytotox – kills parental KB-3-1 adenocarcinoma cells; KB-3-1 viability, CellTiter-Glo ATP luminescence, 72 h; 1.4% of 400,000 active; Potency, µM (top dose mostly 46.1 µM), usual class: cytotoxic; also: nearly all actives have a fitted effect of over 60% in size
#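 Multi-concentration cytotoxicity screen in KB-3-1 cells grown in DMEM lacking phenol red with 10% FBS. After 72 h at 37 °C with compound, ATP-dependent luminescence was recorded.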
# HT1080NT lethal – kills 2HG-producing HT-1080-NT fibrosarcoma cells; HT-1080-NT fibrosarcoma viability, CellTiter-Glo ATP luminescence, 48 h; Potency, µM (highest dose often 46.1 µM), inactives show top-dose activity, negative = less viability, hits mostly cytotoxic; 1.6% of 360,000 active;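 also: NT is the 2HG producing partner of a matched IDH1 knockdown line; 0% = DMSO-treated cells and -100% = media-only wells without cells; nearly all actives have a fitted effect of over 55% in size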
#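 Toxicity toward the 2HG-producing NT line was scored as %Activity, normalised to DMSO and no-cell wells, from CellTiter-Glo luminescence after 48 hours' treatment.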
# TDP1 cell CPT – growth inhibition of DT40 Tdp1-/-;hTDP1 cells with camptothecin (screen for TDP1 inhibitors); Potency, µM (titrated, usually from 46.2 µM), for the others: at the top dose activity change, negative = growth inhibition, most hits filed as inhibitors; chicken DT40 Tdp1-/-;hTDP1 cells + 20 nM CPT, ATP luminescence, 48 h; 12% of 420,000 active; AID 686979; also: nearly all actives have a fitted effect of over 55% in size
#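 Chicken DT40 Tdp1-/- cells complemented with human TDP1, 400 cells/well, exposed to compounds plus 20 nM camptothecin for at least 48 h at 37 C; viability read as ATP content by CellTiter-Glo luminescence.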
# HT1080 IDH1KD tx – toxicity to HT-1080 IDH1 knockdown cells (counter line); Potency, µM (highest dose often 46.1 µM), without a hit: at the highest dose activity, negative = toxicity, hits mostly cytotoxic; 2% of 360,000 active; HT-1080 IDH1 knockdown viability, ATP luminescence, 48 h;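 also: 0% = DMSO wells and -100% = cell-free medium wells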
#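 % activity derives from luminescence (CellTiter-Glo), normalised to DMSO and no-cell wells. HT-1080-IDH1KD cells, 750/well, had 48 h compound exposure at 37 °C.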
# * = called active by the depositor; i = inactive; ? = inconclusive; nt = no result given; ! = a repeat was not active; [ ] = another dose, or the depositor's remark. Compounds with a hit are over-represented: about 19% of the library has one in this group of screens. Calls follow the shape of the dose curve; as a rule, active = well fitted curve in the direction sought with a large enough effect; inconclusive = small, poorly fitted or top-dose-only effect, or another doubt; inactive = no such curve, though single readings can be large; an effect the other way counts as inactive or inconclusive. Unless noted, % is scaled to controls: 0 for no effect and ±100 for the full control effect; potency is read from the fitted curve at half-maximal effect.
SMILES,DT40 TDP1 no CPT,KB-V1 cytotox,KB-3-1 cytotox,HT1080NT lethal,TDP1 cell CPT,HT1080 IDH1KD tx
COc1cccc(CNC(=O)CN2C(=O)CCCc3ccccc32)c1OC,-12%,i,i,nt,-10%,nt
COc1ccc(C2c3c(oc4ccc(Cl)cc4c3=O)C(=O)N2CCCN(C)C)cc1OC (centres undefined),?,nt,nt,nt,-15%,nt
COc1ccc(-c2cc(C3CCN(CC(O)C(F)(F)F)CC3)[nH]n2)cc1 (centres undefined),?,i,i,-3%,?,2%
N#C/C(=C\c1cc2ccccc2nc1N1CCCCC1)C(N)=O,?,i,i,-17%,?,-13%
Cc1ccccc1C1c2[nH]c3ccccc3c2C[C@H]2C(=O)N(c3ccccc3C(=O)NCCCN3CCOCC3)C(=O)N12 (some centres undefined),16µM*,i,i,-13%,23µM*,-9%
Cc1ccnc(NC(=O)CCCOc2cc(=O)n(C)c3ccccc23)c1,?,8.2µM*!,3.7µM*!,?,?,?
Cc1ccc(N/N=C(/Sc2nnnn2-c2ccccc2)C(=O)c2ccccc2)cc1,?,21µM*,i,0%,29µM*,-4%
O=C(c1ccc(Cl)c(S(=O)(=O)N2CCOCC2)c1)N1CCN(c2ccccc2F)CC1,?,?,i,2%,?,8%
COc1ccc(N=Nc2cc(-c3ccccc3)ccc2O)cc1,-15%,i,i,14%,-2%,18%
C[C@@H](NC(=O)[C@@H]1CCCN1C(=O)[C@@H]1CCCN1C(=O)c1ccccc1)c1ccccc1,5%,i,i,11%,-18%,1%
CCN(CC)S(=O)(=O)c1ccc(N/N=C(\C)c2ccc(OC)cc2O)nc1,29µM*,?,?,?,3.3µM*,?
COC(=O)c1c(-c2cc(C)ccc2C)csc1NC(=O)C1CC=CCC1C(=O)O (centres undefined),-6%,i,i,5%,2%,-2%
O=S(=O)(c1ccc(Br)cc1)c1nc(-c2ccccc2)oc1NCCN1CCOCC1,?,?,i,-5%,?,-1%
COc1ccc(Nc2nnc(-c3ccc(C)c(S(=O)(=O)N4CCOCC4)c3)c3ccccc23)cc1,7.3µM*,?,i,nt,15µM*,nt
O=C(CN(c1ccc(Cl)cc1)S(=O)(=O)c1ccccc1)N/N=C/c1ccco1,-39%,i,i,-12%,-13%,-8%
NC(=O)c1c(NC(=O)CN2C(=O)CCC2=O)sc2c1CCCCC2,-20%,i,i,11%,-5%,5%
Cc1cccc(C)c1NC(=O)c1cccc2c1C(=O)N(C1CCCCC1)C2,16µM*,?,i,-24%,7.3µM*,?
COc1ccccc1C(=O)N1CCN(c2nc3cc(C)c(C)cc3cc2C#N)CC1,16µM*,i,?,?,18µM*,?
CCN(CC)CCNC(=O)c1ccc2nc(CCc3ccccc3)oc2c1,?,i,i,nt,?,nt
COc1cccc(Nc2nc(C(N)CC(C)C)cs2)n1 (centres undefined),?,i,i,?,16µM*,16µM*
Cc1cc(NC(=O)c2cccs2)cc(-c2nc3cc(Cl)ccc3o2)c1O,nt,?,i,nt,nt,nt
Oc1ccc(/C=N/Nc2ccc(Cl)nn2)cc1O,15µM*,i,i,-16%,?,-6%
CS(=O)(=O)c1ccc2nc(NC(=O)c3ccc(N4C(=O)CCC4=O)cc3)sc2c1,-32%,i,i,-5%,?,-6%
CN(C(=O)c1ccc(NC(=O)Cc2cccc(NC(=O)C3CCCN(C(=O)C4CCCCC4)C3)c2)cc1)C1CCCC1 (centres undefined),?,i,i,-3%,21µM*,-2%

# From PubChem BioAssay
